Test results as given in PubChem BioAssay.
Activity calls are given as the source filed them.

Experiments:
[1] = small molecules captured by biotinylated probe aFSTL3 – biochemical, small-molecule microarray, fluorescence 635/667, stem cell growth factor project, primary screen (AID 1064); conditions: higher = more signal;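 further: measures binding of the biotinylated anti-FSTL3 antibody to printed compounds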
[2] = binders from COS7 lysate, DM2A8 probe, primary screen, torsin A project, cell lysate, small-molecule microarray, fluorescence 635/667 (AID 1065); conditions: higher = more signal, COS7 lysate expressing mutant human TOR1A
[3] = small molecules captured by biotinylated probe aFGF2 – biochemical, small-molecule microarray, fluorescence 635/667, stem cell growth factor project, primary screen (AID 1067); conditions: higher = more signal;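 further: measures binding of biotinylated aFGF2 protein to printed compounds on slides; z-score merges feature fluorescence and signal-to-noise across triplicate slides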
[4] = small molecules captured by biotinylated probe aFGF10 – biochemical, small-molecule microarray, fluorescence 635/667, stem cell growth factor project, primary screen (AID 1071); conditions: higher = more signal;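 further: score merges 667 nm spot intensity and signal to noise from triplicate slides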
[5] = target: Neurogenic locus notch homolog protein 2 (Homo sapiens) (UniProt Q04721); experiment: small molecules binding Notch2 protein – biochemical, small-molecule microarray, 635 nm fluorescence, stem cell growth factors, primary screen (AID 1073); conditions: higher = more signal
[6] = target: Pro-neuregulin-1, membrane-bound isoform (Homo sapiens) (UniProt Q02297); experiment: small molecules binding neuregulin-1 protein – biochemical, small-molecule microarray, fluorescence 635/667, psychiatric disease protein project, primary screen (AID 1075); conditions: NRG1 binding, 635 nm fluorescence, higher = more signal;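 further: score combines 667 nm spot fluorescence with signal to noise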
[7] = tested on: Neuregulin-1 EGF-like domain; experiment: small molecules binding NRG1 EGF domain – biochemical, small-molecule microarray, 635 nm fluorescence, primary screen (AID 1081); conditions: higher = more signal;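 further: binding of the protein to compounds printed on small-molecule microarray slides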
[8] = FRG1 expression reporter modulators in myotubes – cell-based, C2C12 myotubes, firefly/Renilla luciferase, luminescence, FRG1 inhibition for FSHD, primary screen (AID 1084); conditions: FRG1 promoter luciferase, higher = more signal, called active from +8 up or from −8 down
[9] = small molecules captured by biotinylated probe aFST – biochemical, small-molecule microarray, fluorescence 635/667, stem cell growth factor project, primary screen (AID 1086); conditions: higher = more signal;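 further: score merges 667 nm fluorescence with signal-to-noise of each printed compound spot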
[10] = binders of probe aHhip on microarray, primary screen, stem cell growth factor project, biochemical, small-molecule microarray, fluorescence 635/667 (AID 1087); conditions: higher = more signal;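 further: score merges spot fluorescence at 667nm with spot signal to noise ratio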

Sequence of Pro-neuregulin-1, membrane-bound isoform (Homo sapiens) (Q02297 whole entry, looked up, the tested form may be a part, canonical isoform): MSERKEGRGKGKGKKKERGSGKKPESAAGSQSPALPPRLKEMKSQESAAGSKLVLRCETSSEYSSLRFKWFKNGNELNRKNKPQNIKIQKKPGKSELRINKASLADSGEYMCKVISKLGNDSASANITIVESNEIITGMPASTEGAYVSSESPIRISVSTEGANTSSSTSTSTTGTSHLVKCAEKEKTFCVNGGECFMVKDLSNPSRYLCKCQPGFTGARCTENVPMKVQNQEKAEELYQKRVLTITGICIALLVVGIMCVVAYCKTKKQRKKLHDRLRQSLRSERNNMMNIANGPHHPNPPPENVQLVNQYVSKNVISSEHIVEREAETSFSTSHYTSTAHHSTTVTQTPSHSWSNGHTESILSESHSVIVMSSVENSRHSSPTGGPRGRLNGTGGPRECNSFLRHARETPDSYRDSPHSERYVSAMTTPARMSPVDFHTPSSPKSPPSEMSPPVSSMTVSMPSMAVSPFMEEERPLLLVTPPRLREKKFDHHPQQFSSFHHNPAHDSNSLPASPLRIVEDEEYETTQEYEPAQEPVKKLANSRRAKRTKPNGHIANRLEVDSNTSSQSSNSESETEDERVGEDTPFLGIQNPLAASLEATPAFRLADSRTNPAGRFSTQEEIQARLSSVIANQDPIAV
Sequence of Neurogenic locus notch homolog protein 2 (Homo sapiens) (Q04721 whole entry, looked up, canonical isoform): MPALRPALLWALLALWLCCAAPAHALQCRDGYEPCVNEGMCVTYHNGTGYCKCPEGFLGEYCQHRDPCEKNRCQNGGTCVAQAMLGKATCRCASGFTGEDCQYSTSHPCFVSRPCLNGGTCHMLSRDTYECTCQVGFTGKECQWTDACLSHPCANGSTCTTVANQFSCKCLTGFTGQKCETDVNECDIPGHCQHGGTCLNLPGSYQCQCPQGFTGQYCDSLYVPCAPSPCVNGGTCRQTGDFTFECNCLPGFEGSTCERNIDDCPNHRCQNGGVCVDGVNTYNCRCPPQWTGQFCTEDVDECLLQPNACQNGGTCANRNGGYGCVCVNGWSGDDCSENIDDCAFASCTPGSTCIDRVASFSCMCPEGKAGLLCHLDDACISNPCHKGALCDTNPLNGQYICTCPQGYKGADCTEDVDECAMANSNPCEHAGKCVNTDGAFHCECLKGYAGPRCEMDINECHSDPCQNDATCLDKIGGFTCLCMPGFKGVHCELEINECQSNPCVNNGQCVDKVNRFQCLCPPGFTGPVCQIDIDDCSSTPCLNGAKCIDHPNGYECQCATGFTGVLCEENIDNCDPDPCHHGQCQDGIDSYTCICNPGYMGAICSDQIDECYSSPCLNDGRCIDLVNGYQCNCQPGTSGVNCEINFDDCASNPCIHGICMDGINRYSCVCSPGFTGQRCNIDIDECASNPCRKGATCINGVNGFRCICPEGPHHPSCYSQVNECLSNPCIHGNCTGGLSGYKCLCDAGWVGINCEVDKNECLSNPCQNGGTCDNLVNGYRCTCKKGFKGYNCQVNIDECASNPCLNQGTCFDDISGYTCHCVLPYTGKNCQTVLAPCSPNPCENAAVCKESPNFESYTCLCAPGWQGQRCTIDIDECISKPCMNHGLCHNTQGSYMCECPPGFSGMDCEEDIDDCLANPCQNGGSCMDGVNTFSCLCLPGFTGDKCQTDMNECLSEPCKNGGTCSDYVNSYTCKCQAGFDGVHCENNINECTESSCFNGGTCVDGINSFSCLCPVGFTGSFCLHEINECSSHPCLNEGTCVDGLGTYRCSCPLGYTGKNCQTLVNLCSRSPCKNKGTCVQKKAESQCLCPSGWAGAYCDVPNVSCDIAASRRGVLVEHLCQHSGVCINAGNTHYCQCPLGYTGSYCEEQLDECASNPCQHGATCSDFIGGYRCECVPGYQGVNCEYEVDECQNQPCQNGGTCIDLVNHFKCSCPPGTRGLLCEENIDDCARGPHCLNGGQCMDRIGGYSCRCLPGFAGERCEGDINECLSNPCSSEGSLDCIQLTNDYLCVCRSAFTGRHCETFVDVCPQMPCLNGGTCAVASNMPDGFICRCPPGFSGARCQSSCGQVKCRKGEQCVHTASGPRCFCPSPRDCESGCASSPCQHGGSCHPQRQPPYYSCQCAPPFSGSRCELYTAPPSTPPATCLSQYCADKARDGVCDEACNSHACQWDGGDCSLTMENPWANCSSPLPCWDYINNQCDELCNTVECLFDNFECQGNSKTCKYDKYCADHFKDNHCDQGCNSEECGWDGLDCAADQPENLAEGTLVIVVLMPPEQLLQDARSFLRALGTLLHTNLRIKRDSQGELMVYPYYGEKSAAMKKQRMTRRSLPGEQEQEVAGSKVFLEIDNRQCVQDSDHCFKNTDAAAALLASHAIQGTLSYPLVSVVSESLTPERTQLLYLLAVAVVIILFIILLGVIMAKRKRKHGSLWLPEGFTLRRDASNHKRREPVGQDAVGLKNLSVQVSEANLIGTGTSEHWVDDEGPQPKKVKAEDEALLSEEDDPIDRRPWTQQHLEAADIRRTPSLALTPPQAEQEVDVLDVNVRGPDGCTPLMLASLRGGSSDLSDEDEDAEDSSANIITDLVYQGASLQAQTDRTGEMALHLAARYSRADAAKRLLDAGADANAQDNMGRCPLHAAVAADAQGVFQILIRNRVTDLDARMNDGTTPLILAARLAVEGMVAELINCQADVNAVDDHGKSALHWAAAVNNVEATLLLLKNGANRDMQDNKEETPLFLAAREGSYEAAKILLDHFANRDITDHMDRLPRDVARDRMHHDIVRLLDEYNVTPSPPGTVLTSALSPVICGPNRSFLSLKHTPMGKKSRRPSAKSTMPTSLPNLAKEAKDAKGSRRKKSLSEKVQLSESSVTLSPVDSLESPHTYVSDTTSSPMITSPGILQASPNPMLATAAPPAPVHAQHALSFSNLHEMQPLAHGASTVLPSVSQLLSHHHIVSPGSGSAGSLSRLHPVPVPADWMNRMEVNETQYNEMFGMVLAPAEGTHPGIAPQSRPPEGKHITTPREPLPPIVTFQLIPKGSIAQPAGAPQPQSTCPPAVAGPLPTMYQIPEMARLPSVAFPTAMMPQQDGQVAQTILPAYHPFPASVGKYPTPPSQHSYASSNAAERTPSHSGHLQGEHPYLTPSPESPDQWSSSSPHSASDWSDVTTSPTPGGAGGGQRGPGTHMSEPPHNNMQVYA

| Structure (SMILES) | composite z-score [1] | composite z-score [2] | composite z-score [3] | composite z-score [4] | composite z-score [5] | composite z-score [6] | composite z-score [7] | z-score [8] | composite z-score [9] | composite z-score [10] |
| --- | --- | --- | --- | --- | --- | --- | --- | --- | --- | --- |
| C=CCN(Cc1ccccc1)C(=O)C(c1cccs1)N(C(=O)/C=C\C(=O)O)c1ccc(CCOCCO)cc1 (stereo not given) | 0.146 | -0.182 | -0.176 | -0.865 | -1.84 | 0.718 | 0.0305 | 0.988 (inactive) | -1.35 | -0.134 |
| Cc1ccc(S(=O)(=O)N2C[C@@H](C(=O)O)[C@H](Sc3ccccc3)C[C@H]2c2ccccc2)cc1 | 0.265 | 0.57 | 0.172 | 1.15 | 1.61 | 1.3 | 1.12 | -2.97 (inactive) | 1.56 | -0.34 |
| C#CCN1[C@H](/C=C/C2CC2)[C@H](Cc2ccccc2)OC(=O)[C@@H]1Cc1ccccc1 | -0.413 | 0.241 | -0.144 | -0.0377 | -0.343 | 0.153 | 0.524 | -4.01 (inactive) | -0.0168 | 0.0373 |
| C[N+](C)(C)CCCC[C@@H]1NC(=O)[C@@H]2C[C@H](C(=O)NCCCCCN)[C@H](c3ccc(O)cc3)N2C1=O | 0.419 | 0.896 | 0.0522 | 0.628 | 1 | 1.54 | 0.636 | -1.76 (inactive) | 1.19 | 0.266 |
| CCOC(=O)C[C@H]1[C@H](OC(=O)c2cc3ccccc3oc2=O)[C@@H](NC(=O)CC(C)C)c2cc(OCCCO)ccc2N1C(=O)c1ccccc1 | -0.26 | 0.478 | -0.0327 | 0.667 | 0.3 | -0.0698 | 0.397 | -0.332 (inactive) | 0.128 | 0.0373 |
| NC(=O)[C@@H]1[C@H]2C(=O)O[C@H](c3ccccc3)[C@H](c3ccccc3)N2[C@H](c2ccc(O)cc2)[C@@]12C(=O)Nc1ccc(C#CC3=CCCCC3)cc12 | -0.542 | 0.103 | -0.222 | 0.604 | -0.173 | 1.68 | 1.15 | 0.009 (inactive) | -0.21 | -0.357 |
| CC(C)[Si](C#CCCCC#N)(Oc1ccccc1Br)C(C)C | -0.517 | 0.14 | -0.182 | 0.151 | 0.266 | 0.151 | 0.204 | 0.382 (inactive) | 0.155 | 0.316 |
| C=CCC(OC(C)=O)[C@@H]1[C@@H](N(Cc2ccc(-c3cccc(C(F)(F)F)c3)o2)C(=O)Cc2ccc(OC)cc2)c2cc(OCCCO)ccc2N1C(=O)c1ccc2ccccc2c1 (stereo not given in full) | 0.0929 | -0.404 | -0.043 | -0.608 | -0.654 | 0.522 | -0.125 | 0.782 (inactive) | 0.234 | -0.236 |
| COC(=O)[C@@]1(Cc2ccccc2)[C@H]2c3cc(C(=O)N(C)C)n(CCc4c[nH]c5ccc(O)cc45)c3C[C@H]2CN1C(=O)c1ccccc1 | 0.808 | -0.0685 | 0.0518 | 0.188 | 0.832 | -0.198 | 1.29 | 0.688 (inactive) | 1.21 | -0.191 |
| CO[C@H]1O[C@H](CO)[C@@H](OC(=O)Nc2cccc(F)c2)[C@H](OC(=O)Nc2ccccc2)[C@H]1OC(=O)Nc1ccccc1 | -0.246 | 1.35 | 0.0664 | 0.466 | 1.07 | 0.981 | 1.36 | 0.746 (inactive) | 0.724 | -0.191 |
| C=C(CCCC)/C(=C/C[C@@H](OC(C)=O)c1ccccc1OCCO)c1cc(C(=O)OC)ccc1OC | 0.0248 | -0.0044 | -0.0996 | 0.187 | -0.659 | -0.0693 | -0.0487 | 0.549 (inactive) | -0.38 | -0.271 |
| C=CCC(OC(C)=O)[C@@H]1[C@@H](N(Cc2ccc(-c3cccc(C(F)(F)F)c3)o2)C(=O)c2cccc3ccccc23)c2cc(OCCCO)ccc2N1C(=O)Cc1ccc2ccccc2c1 (stereo not given in full) | -0.0817 | -0.261 | -0.152 | 0.2 | -0.35 | 0.376 | 0.109 | 0.3 (inactive) | 0.214 | -0.199 |
| C#CCOc1ccc(C[C@@H](C(=O)OC)N(CC#C)[C@@H](/C=C/C2CC2)[C@H](O)Cc2ccccc2)cc1 | 0.282 | -1 | -0.198 | -0.207 | -1.12 | -0.294 | -0.0146 | -4.34 (inactive) | -0.353 | -0.0994 |
| Cc1ccc(C2C3C(=O)CC4C(=O)N(c5ccccc5)C(=O)C4C3CN2S(=O)(=O)c2ccc(C)cc2)cc1 (stereo not given) | 0.469 | 0.204 | 0.292 | 0.59 | 1.57 | 1.25 | 1.32 | 0.0035 (inactive) | 1.58 | 0.365 |
| CCOC(=O)C[C@H]1[C@H](OC(=O)c2ccc(-c3ccccc3)cc2)[C@@H](NC(=O)c2ccccc2)c2cc(OCCCO)ccc2N1C(=O)c1ccc2ccccc2n1 | -0.168 | 0.732 | -0.105 | 0.311 | 0.606 | 0.742 | 0.507 | 1.22 (inactive) | 0.402 | -0.0994 |
| CCN(CC)c1ccc(N2CC=CC34O[C@@H]5C=CCOC(=O)[C@@H]5[C@H]3C(=O)N(CCCCCCO)[C@@H]4C2=O)cc1 (stereo not given in full) | 0.52 | 0.19 | -0.167 | -0.631 | -0.489 | 1.87 | 1.46 | -0.766 (inactive) | -0.263 | -0.0296 |
